Structures are written as SMILES. Results filed as inconclusive are left out. Values without a mark were called inactive. Calls of active or inactive are those of the source. Calls come from the whole dose curve; as a rule, active = well fitted curve in the direction sought with a large enough effect; inconclusive = small, poorly fitted or top-dose-only effect, or another doubt; inactive = no such curve, though single readings can be large; an effect the other way counts as inactive or inconclusive.
Note: nearly all actives have a fitted effect of over 70% in size.

The target of the first assay is Luciferin 4-monooxygenase (Photinus pyralis) (UniProt P08659). The assay can be described thus: Biochemical firefly luciferase enzyme assay for NPC (AID 624030).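 For activity change, negative = inhibition: purified P. pyralis luciferase at 10 nM with luciferin and ATP substrate; 0% = DMSO and -100% = full luciferase inhibition by PTC124 control.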 Note: potency is the fitted concentration of half-maximal effect. The conditions noted are these: purified P. pyralis luciferase, luminescence, 5 min; series mostly up to 58.6 µM; activity change, negative = inhibition: at the top concentration. In a few lines: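 Counter-screen for direct inhibition of the luciferase enzyme by approved-drug library compounds, run at 10 nM enzyme in 50 mM Tris acetate (final). Luminescence was read within 5 min of enzyme-buffer addition and normalized to PTC124 versus DMSO (0%).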
Luciferin 4-monooxygenase (Photinus pyralis), sequence (P08659 whole entry, looked up): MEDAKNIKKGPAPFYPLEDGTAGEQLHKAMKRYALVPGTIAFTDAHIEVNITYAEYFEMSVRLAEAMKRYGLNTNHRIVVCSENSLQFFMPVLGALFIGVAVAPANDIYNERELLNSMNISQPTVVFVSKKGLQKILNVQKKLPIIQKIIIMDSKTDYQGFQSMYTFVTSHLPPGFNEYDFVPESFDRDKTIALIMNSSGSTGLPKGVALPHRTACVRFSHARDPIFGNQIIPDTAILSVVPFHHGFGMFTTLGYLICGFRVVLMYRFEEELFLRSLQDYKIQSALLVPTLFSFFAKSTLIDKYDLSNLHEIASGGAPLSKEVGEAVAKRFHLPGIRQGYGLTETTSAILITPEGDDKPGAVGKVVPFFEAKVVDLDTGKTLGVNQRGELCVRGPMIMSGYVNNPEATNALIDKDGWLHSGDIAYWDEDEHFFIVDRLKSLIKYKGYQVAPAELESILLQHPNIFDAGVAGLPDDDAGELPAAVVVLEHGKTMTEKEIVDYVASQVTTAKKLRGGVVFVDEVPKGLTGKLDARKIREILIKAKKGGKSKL
As to `CC(C)C[C@H](NC(=O)[C@@H](O)[C@H](N)Cc1ccccc1)C(=O)O`, the “activity change, negative = inhibition” value was -4.31%.

On to `Nc1nc2c(ncn2COCCO)c(=O)[nH]1`, for which the “activity change, negative = inhibition” value is -0.67% [at 24.9 µM].

In the case of `C1COC(NC(C2CC2)C2CC2)=N1`, the “activity change, negative = inhibition” value was -0.509%.

In the case of `O=C(NOC[C@H](O)CO)c1ccc(F)c(F)c1Nc1ccc(I)cc1F`, the “activity change, negative = inhibition” value is -6.13%.

Consider `CCOC(=O)C1=C[C@]2(CC)CCCN3CCc4c(n1c1ccccc41)[C@@H]32`, for which the “activity change, negative = inhibition” value was -1.85%.

Regarding `CCOC(=O)N1CCC(=C2c3ccc(Cl)cc3CCc3cccnc32)CC1`, the “activity change, negative = inhibition” value is -5.48%.

With `CCCc1nn(C)c2c(=O)[nH]c(-c3cc(S(=O)(=O)N4CCN(C)CC4)ccc3OCC)nc12`, the “activity change, negative = inhibition” value was -0.727%.

In the case of `OC(CCN1CCCCC1)(c1ccccc1)C1CC2C=CC1C2` (centres undefined), the “activity change, negative = inhibition” value is 4.16%.

Take `O=c1n(CCCN2CCN(c3cccc(Cl)c3)CC2)nc2ccccn12`: the “activity change, negative = inhibition” value is -0.312% [at 24.9 µM].

With `Cn1cnc2c(F)c(Nc3ccc(Br)cc3Cl)c(C(=O)NOCCO)cc21`, the “activity change, negative = inhibition” value was -17.1%.

Consider `C#Cc1cccc(Nc2ncnc3cc(OCCOC)c(OCCOC)cc23)c1`, for which the “activity change, negative = inhibition” value was 0.0137%.

Turning to `Clc1ccc(Nc2nnc(Cc3ccncc3)c3ccccc23)cc1`, the Potency result is “inactive”.

Take `CNC(=O)c1ccccc1Sc1ccc2c(/C=C/c3ccccn3)n[nH]c2c1`: the Potency was 0.51 µM (active).

Consider `OC(CN1CCC(Cc2ccc(F)cc2)CC1)c1ccc(Cl)cc1` (centres undefined), for which the “activity change, negative = inhibition” value is 0.904%.

In the case of `CCOC(=O)C1=C[C@@]2(CC)CCCN3CCc4c(n1c1ccccc41)[C@H]32`, the “activity change, negative = inhibition” value is 3.93%.

With `Cc1cnc(NC(=O)C2=C(O)c3ccccc3S(=O)(=O)N2C)s1`, the “activity change, negative = inhibition” value is -7.03%.

As for `NCCCC(N)(C(=O)O)C(F)F` (centres undefined), the “activity change, negative = inhibition” value was 7.18%.

For `Cc1ccc(N(CC2=NCCN2)c2cccc(O)c2)cc1`, the “activity change, negative = inhibition” value was -0.0224%.

Test system in another assay: not listed separately
Briefly: S16 Schwann cell viability assay (CellTiter-Glo assay) (AID 624031).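 Note: native untransfected S16 rat Schwann cells; plate controls were DMSO-treated cells for no effect and cell-free wells for full effect.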 Particulars: S16 rat Schwann cells viability, 24 h; series mostly up to 57.5 µM; activity change, negative = cytotoxicity: at the top concentration. In a few lines:
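Parental S16 cells, 24 h compound, 37 °C. ATP-luminescence viability; DMSO = 0% activity, empty wells as reference; curves classified by fit quality and efficacy.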
(In general: ATP-based viability assays read luminescence as a measure of living cells.)
`CC(C)C[C@H](NC(=O)[C@@H](O)[C@H](N)Cc1ccccc1)C(=O)O`: the “activity change, negative = cytotoxicity” value is -9.84%.

Take `Nc1nc2c(ncn2COCCO)c(=O)[nH]1`: the “activity change, negative = cytotoxicity” value is 5.45% [at 25.7 µM].

For `Cc1oncc1C(=O)Nc1ccc(C(F)(F)F)cc1`, the “activity change, negative = cytotoxicity” value is -1.98% [at 25.7 µM].

With `CCOC(=O)N1CCC(=C2c3ccc(Cl)cc3CCc3cccnc32)CC1`, the “activity change, negative = cytotoxicity” value was -17.9%.

As to `CCCc1nn(C)c2c(=O)[nH]c(-c3cc(S(=O)(=O)N4CCN(C)CC4)ccc3OCC)nc12`, the “activity change, negative = cytotoxicity” value was -4.72%.

Regarding `O=c1n(CCCN2CCN(c3cccc(Cl)c3)CC2)nc2ccccn12`, the “activity change, negative = cytotoxicity” value was 1.45% [at 25.7 µM].

Turning to `Nc1nc2ccc(OC(F)(F)F)cc2s1`, the “activity change, negative = cytotoxicity” value is -5.27%.

Turning to `CCc1ccc(CCOc2ccc(CC3SC(=O)NC3=O)cc2)nc1` (centres undefined), the “activity change, negative = cytotoxicity” value was -27.3%.

`NCCCC(N)(C(=O)O)C(F)F` (centres undefined): the “activity change, negative = cytotoxicity” value was -1.33%.

Consider `NNCCc1ccccc1`, for which the “activity change, negative = cytotoxicity” value was -0.78% [at 25.7 µM].

With `Cc1ccc(N(CC2=NCCN2)c2cccc(O)c2)cc1`, the “activity change, negative = cytotoxicity” value is 9.53%.
